Measured values reported in PubChem BioAssay AID651582 (Sanford-Burnham Center for Chemical Genomics, 2012).
Several values for one entry are separate records, joined by “and”; a condition that tells them apart may be missing. Equal entries are not always repeated. About 1,500 (0.65%) of roughly 230,000 compounds were called active.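 The calls were made as follows: active = pattern-corrected inhibition of lipid staining of at least 50% with the nuclear-stain viability signal not falling by more than 50%; inactive = the rest, inconclusive results apart.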 Only a selection was taken, and actives are over-represented in it overall.

Assay: inhibitors of triacylglycerol accumulation, primary screen, cell-based, uHTS, fluorescence, H9c2 (AID 651582);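 as to inhibition: 0% = DMSO wells and 100% = triacsin C control wells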
Settings: H9c2 cells, Nile Red lipid (TAG) fluorescence, at 12.5 µM, cells loaded with 200 µM oleic acid; DAPI nuclei signal change (viability), lower = more cytotoxic: measured here: DAPI nuclei count viability; inhibition: stronger effect = higher value
In the case of `O=C(O)c1ccccc1-c1cccc2nncn12`, the DAPI nuclei signal change (viability), lower = more cytotoxic is reported as 3.23% and the inhibition is reported as -1.16% (inactive).
With `O=C(Cc1ccccc1)N1CCN(S(=O)(=O)c2ccc([N+](=O)[O-])cc2)CC1` the DAPI nuclei signal change (viability), lower = more cytotoxic was -3.05% and the inhibition was -0.872% (inactive).
In the case of `COc1ccc(C(=O)N(C)Cc2ccc(OC)c(OC)c2OC)cc1S(=O)(=O)N1CCOCC1`, the DAPI nuclei signal change (viability), lower = more cytotoxic is reported as -5.3% and the inhibition is reported as 8.22% (inactive).
With `COc1ccc(Nc2cc(=O)oc3ccccc23)cc1` the DAPI nuclei signal change (viability), lower = more cytotoxic was -14.8% and the inhibition was 52.3% (active).
With `CCN(CC)CCN(C(=O)c1ccc2c(c1)CCCC2)c1nc2c(OC)cccc2s1` the DAPI nuclei signal change (viability), lower = more cytotoxic was 40% and the inhibition was -1.62% (inactive).
For `O=C(CN1C(=O)NC2(CCOc3ccccc32)C1=O)Nc1cccc([N+](=O)[O-])c1` (stereo not given), the DAPI nuclei signal change (viability), lower = more cytotoxic was -0.437% and the inhibition was 29.8% (inactive).
In the case of `NNC(=O)c1nnn(-c2nonc2N)c1CN1CCCC1`, the DAPI nuclei signal change (viability), lower = more cytotoxic is reported as -4.78% and the inhibition is reported as -6.85% (inactive).
In the case of `CCN(CC)c1ncnc2c1ncn2[C@H]1CN(Cc2cccs2)C[C@@H](CO)O1`, the DAPI nuclei signal change (viability), lower = more cytotoxic is reported as -0.273% and the inhibition is reported as -11.2% (inactive).
For `CN1CCC(N(C)S(=O)(=O)c2ccc(NC(=O)c3cccc(C#N)c3)cc2)CC1`, the DAPI nuclei signal change (viability), lower = more cytotoxic was -3.7% and the inhibition was 15.9% (inactive).
With `CCn1c2ccccc2c2cc(NC(=O)CNC)ccc21` the DAPI nuclei signal change (viability), lower = more cytotoxic was -1.08% and the inhibition was 10.2% (inactive).
In the case of `CC(=O)c1cccc(-c2ccc(CN3C(CC(C)C)C(=O)N(Cc4cn(CC5CCCCC5)nn4)CCS3(=O)=O)cc2)c1` (stereo not given), the DAPI nuclei signal change (viability), lower = more cytotoxic is reported as -20.7% and the inhibition is reported as 52.2% (active).
In the case of `COc1ccc(-c2cc(NC=O)c3ncc(-c4cc(OC)c(OC)c(OC)c4)n3c2)c(OC)c1`, the DAPI nuclei signal change (viability), lower = more cytotoxic is reported as -24.8% and the inhibition is reported as 52.6% (active).
With `Cc1cc(C)cc(NC(=O)NCc2ccccn2)c1` the DAPI nuclei signal change (viability), lower = more cytotoxic was 7.71% and the inhibition was -29.5% (inactive).
In the case of `O=C(CN1CCN(Cc2ccccc2)CC1)NC(c1ccccc1)c1ccccc1`, the DAPI nuclei signal change (viability), lower = more cytotoxic is reported as 4.91% and the inhibition is reported as -87.5% (inactive).
With `O=C(NN=Cc1ccccc1)c1ccccc1` the DAPI nuclei signal change (viability), lower = more cytotoxic was 1.87% and the inhibition was -3.23% (inactive).
In the case of `COc1ccc(CCNC(=O)CCCCn2c(=O)[nH]c3ccccc3c2=O)cc1OC`, the DAPI nuclei signal change (viability), lower = more cytotoxic is reported as -8.64% and the inhibition is reported as 21.8% (inactive).
With `Cc1onc(-c2c(F)cccc2Cl)c1C(=O)OCC(=O)N1C(C)CCCC1C` (stereo not given) the DAPI nuclei signal change (viability), lower = more cytotoxic was -2.4% and the inhibition was 8.89% (inactive).
In the case of `CC1CN(Cc2ccco2)C(=S)N(c2ccccc2)C1=O` (stereo not given), the DAPI nuclei signal change (viability), lower = more cytotoxic is reported as -1.49% and the inhibition is reported as -14.4% (inactive).
For `CNC(=O)NC(=O)C(C)N1CCN(C/C=C/c2ccccc2)CC1` (stereo not given), the DAPI nuclei signal change (viability), lower = more cytotoxic was 3.57% and the inhibition was 4.65% (inactive).
With `COC(=O)c1ccc(SCc2ccccc2)nc1` the DAPI nuclei signal change (viability), lower = more cytotoxic was 0.616% and the inhibition was -5.84% (inactive).
For `Cc1cccc(-n2ncc(Cl)c(Cl)c2=O)c1`, the DAPI nuclei signal change (viability), lower = more cytotoxic was -35.3% and the inhibition was 75.4% (active).
In the case of `CCCOC(=O)c1[nH]c2c(c1C)C(=O)CC(c1cc(OC)c(OC)c(OC)c1)C2` (stereo not given), the DAPI nuclei signal change (viability), lower = more cytotoxic is reported as -10.1% and the inhibition is reported as -26.3% (inactive).
With `O=C(CSc1nc(Nc2ccccc2)nc(N2CCOCC2)n1)Nc1cc(Cl)ccc1O` the DAPI nuclei signal change (viability), lower = more cytotoxic was -18.9% and the inhibition was 34.4% (inactive).
In the case of `CCN(CC(=O)Nc1ccc(NC(C)=O)cc1)C(=O)CSC(=S)N1CCCC1`, the DAPI nuclei signal change (viability), lower = more cytotoxic is reported as -7.39% and the inhibition is reported as -13.5% (inactive).
With `CC(=O)Nc1ccc2nc(NC(=O)CS(=O)(=O)c3ccc(F)cc3)sc2c1` the DAPI nuclei signal change (viability), lower = more cytotoxic was -3.72% and the inhibition was -0.551% (inactive).
In the case of `CN1CCn2cnc(C(=O)NCC(=O)OC(C)(C)C)c2C1=O`, the DAPI nuclei signal change (viability), lower = more cytotoxic is reported as -1.68% and the inhibition is reported as -2.56% (inactive).
For `CCOC(=O)c1cc(-c2sc(NC(=O)c3ccccc3)nc2C)n(Cc2ccccc2)n1`, the DAPI nuclei signal change (viability), lower = more cytotoxic was -2.4% and the inhibition was 44.7% (inactive).
With `CC(=O)NC(c1ccccc1)c1nc(-c2cccc(C(C)C)c2)cs1` (stereo not given) the DAPI nuclei signal change (viability), lower = more cytotoxic was -1.3% and the inhibition was 8.58% (inactive).
With `Cc1ccc(/C=N/NC(=S)NC2CCCCC2)o1` the DAPI nuclei signal change (viability), lower = more cytotoxic was -2.44% and the inhibition was 15.8% (inactive).
For `CCN1C(=O)/C(=C2/Sc3ccccc3N2CCCS(=O)(=O)O)SC1=S`, the DAPI nuclei signal change (viability), lower = more cytotoxic was 12.7% and -2.03% and the inhibition was -9.06% (inactive) and 5.16% (inactive).
For `O=C(CSc1n[nH]c(=O)n1-c1ccccc1)Nc1ccccc1C(F)(F)F`, the DAPI nuclei signal change (viability), lower = more cytotoxic was 4.07% and the inhibition was 6.49% (inactive).
In the case of `CCOC(=O)N1CCN(C(=O)c2ccccc2N(Cc2ccccc2)S(=O)(=O)c2ccc(OC)cc2)CC1`, the DAPI nuclei signal change (viability), lower = more cytotoxic is reported as -41% and the inhibition is reported as 53.3% (active).
With `Cc1cccc(-c2cnc(C(O)c3ccc4ccccc4c3)[nH]2)c1` (stereo not given) the DAPI nuclei signal change (viability), lower = more cytotoxic was 0.713% and the inhibition was -12.6% (inactive).
For `O=C(O)c1ccc([N+](=O)[O-])cc1Sc1ccsc1`, the DAPI nuclei signal change (viability), lower = more cytotoxic was -1.85% and the inhibition was -10.5% (inactive).
For `CC[C@]1(c2ccccc2OC)C(=O)N(C(=O)OC)N1C(=O)OC`, the DAPI nuclei signal change (viability), lower = more cytotoxic was 11% and the inhibition was -4.89% (inactive).
For `COc1cc(NC(=O)c2[nH]cnc2C(N)=O)cc(C(=O)Nc2cccc(C(F)(F)F)c2)c1`, the DAPI nuclei signal change (viability), lower = more cytotoxic was -14.2% and the inhibition was 53.7% (active).
With `COc1ccc(S(=O)(=O)N2CCN(CC(=O)NCC3(N4CCOCC4)CCCCC3)CC2)cc1` the DAPI nuclei signal change (viability), lower = more cytotoxic was -5.18% and the inhibition was -1.89% (inactive).
With `COC(=O)c1ccc(-c2c(-c3ccccc3)ncc3cc(OC)c(OC)cc23)cc1` the DAPI nuclei signal change (viability), lower = more cytotoxic was -46.2% and the inhibition was 70.6% (active).
In the case of `Cc1ccccc1-c1cc(C(=O)NCc2cccs2)n(CC2CC(c3cccnc3)=NO2)n1` (stereo not given), the DAPI nuclei signal change (viability), lower = more cytotoxic is reported as -34.7% and the inhibition is reported as -1.76% (inactive).
With `CN(Cc1ccc(CNC[C@H]2O[C@@H](n3cnc4c(N)ncnc43)[C@H](O)[C@@H]2O)o1)S(C)(=O)=O` the DAPI nuclei signal change (viability), lower = more cytotoxic was 2.25% and the inhibition was 3.67% (inactive).
